Test results as given in the supplement of paper PMC10849652.
The full data set covers some 8,800 targets. This sample favours those with a hit. About 0.5% of all pairs of compound and target were hits.

Tests used:
Experiment in all cases: log2 fold change, soluble protein after heating vs DMSO (PISA); higher = thermal stabilisation; K562 lysate, 10 uM; active = over 0.2 and 3.5 SD of the protein, either way, in both replicates (recomputed)
[1] = compound: CS(=O)(=O)CCNCc1ccc(-c2ccc3ncnc(Nc4ccc(OCc5cccc(F)c5)c(Cl)c4)c3c2)o1 [lapatinib]
How it was run: (§1)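 Pellets of K562 cells were dounce-homogenised in PBS pH 7.4 with 1 mM MgCl2, and the crude extract was held at 1 mg/mL protein for a 30 min treatment with 10 μM compound. Aliquots were heated for 3 min over 48°C-58°C and pooled before NP-40 was added to 0.5% at 4°C. The supernatant from 21,000xg for 90 min was quantified by TMTpro 16plex LC-MS/MS with channel sums equalised. Values are reported from duplicates as log-two fold change in thermal stability relative to solvent controls.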

[2] = compound: CS(=O)(=O)N1CCN(Cc2cc3nc(-c4cccc5[nH]ncc45)nc(N4CCOCC4)c3s2)CC1 [pictilisib]
How it was run: as §1

[3] = compound: C[C@@H](Oc1cc(-c2cnn(C3CCNCC3)c2)cnc1N)c1c(Cl)ccc(F)c1Cl [crizotinib]
How it was run: as §1

[4] = compound: C[C@H](C1=CC=C(C=C1)C(=O)NC2=C3C=CNC3=NC=C2)N
How it was run: as §1

[5] = compound: C[C@H](Nc1ncnc2nc[nH]c12)c1cc2cccc(Cl)c2c(=O)n1-c1ccccc1 [duvelisib]
How it was run: as §1

[6] = compound: Cc1cc(Nc2cc(CN3CCOCC3)c3nc(C)c(Cc4ccc(Cl)cc4F)n3n2)n[nH]1 [gandotinib]
How it was run: as §1

[7] = compound: Cc1cc(Nc2cc(N3CCN(C)CC3)nc(Sc3ccc(NC(=O)C4CC4)cc3)n2)n[nH]1 [tozasertib]
How it was run: as §1

[8] = compound: Cc1ccc(-n2nc(C(C)(C)C)cc2NC(=O)Nc2ccc(OCCN3CCOCC3)c3ccccc23)cc1 [doramapimod]
How it was run: as §1

[9] = compound: Cc1ccc(NC(=O)c2ccc(CN3CC[C@H](N(C)C)C3)c(C(F)(F)F)c2)cc1Nc1nccc(-c2cncnc2)n1 [bafetinib]
How it was run: as §1

[10] = compound: Cc1cccc(CC(=O)N2CCc3c2ccc(-c2cn(C)c4ncnc(N)c24)c3F)n1
How it was run: as §1

[11] = compound: Cc1cn(-c2cc(NC(=O)c3ccc(C)c(Nc4nccc(-c5cccnc5)n4)c3)cc(C(F)(F)F)c2)cn1 [nilotinib]
How it was run: as §1

[12] = compound: Cc1nc(Nc2n[nH]c3c2CN(C(=O)N[C@H](CN(C)C)c2ccccc2)C3(C)C)c2sccc2n1
How it was run: as §1

[13] = compound: Cc1nc(Nc2ncc(C(=O)Nc3c(C)cccc3Cl)s2)cc(N2CCN(CCO)CC2)n1 [dasatinib]
How it was run: as §1

[14] = compound: Cc1ncc(-c2ccnc(Nc3ccc(S(C)(=O)=O)cc3)n2)n1C(C)C
How it was run: as §1

[15] = compound: Cn1cc(-c2ccc3c(c2)CCN3C(=O)Cc2cccc(C(F)(F)F)c2)c2c(N)ncnc21
How it was run: as §1

[16] = compound: Cn1cc(CNCC2CCN(c3ncc(C(=O)NO)cn3)CC2)c2ccccc21 [quisinostat]
How it was run: as §1

[17] = compound: Cn1cncc1[C@@](N)(c1ccc(Cl)cc1)c1ccc2c(c1)c(-c1cccc(Cl)c1)cc(=O)n2C [tipifarnib]
How it was run: as §1

[18] = compound: NC(=O)Nc1cc(-c2cccc(F)c2)sc1C(=O)N[C@H]1CCCNC1
How it was run: as §1

[19] = compound: NC(=O)c1cnc(N[C@@H]2CCCC[C@@H]2N)nc1Nc1cccc(-n2nccn2)c1
How it was run: as §1

[20] = compound: NC1(c2ccc(-c3nc4ccn5c(=O)[nH]nc5c4cc3-c3ccccc3)cc2)CCC1
How it was run: as §1

Measured: log2 fold change

CCDC47 (UniProt Q96A33)
UniProt Q96A33, sequence (Q96A33 whole entry, looked up): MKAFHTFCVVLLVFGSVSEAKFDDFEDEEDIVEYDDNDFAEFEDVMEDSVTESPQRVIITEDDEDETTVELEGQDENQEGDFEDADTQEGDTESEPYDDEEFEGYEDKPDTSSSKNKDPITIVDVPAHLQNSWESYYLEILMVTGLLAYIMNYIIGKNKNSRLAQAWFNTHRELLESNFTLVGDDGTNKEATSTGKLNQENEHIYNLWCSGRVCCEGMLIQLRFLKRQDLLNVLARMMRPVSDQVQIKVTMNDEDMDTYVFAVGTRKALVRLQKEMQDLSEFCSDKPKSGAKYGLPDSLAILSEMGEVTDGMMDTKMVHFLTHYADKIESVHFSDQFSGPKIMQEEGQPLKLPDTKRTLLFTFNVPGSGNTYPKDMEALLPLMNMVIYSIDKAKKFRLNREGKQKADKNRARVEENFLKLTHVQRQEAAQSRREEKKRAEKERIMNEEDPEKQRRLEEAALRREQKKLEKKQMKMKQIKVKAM
inactive: [1] -0.05 | [2] 0.005 | [3] -0.016 | [4] -0.012 | [5] -0.03 | [6] -0.145 | [7] -0.009 | [8] -0.018 | [9] -0.031 | [10] 0.049 | [11] -0.012 | [12] -0.009 | [13] -0.016 | [14] 0.025 | [15] -0.009 | [16] 0.006 | [17] -0.025 | [18] 0.014 | [19] 0.019 | [20] -0.023

CDAN1 (UniProt Q8IWY9)
inactive: [1] 0.009 | [2] -0.05 | [3] -0.038 | [4] 0 | [5] 0.026 | [6] -0.073 | [7] 0.068 | [8] -0.021 | [9] -0.056 | [10] 0.051 | [11] -0.029 | [12] 0.022 | [13] -0.055 | [14] -0.014 | [15] -0.037 | [16] -0.09 | [17] -0.026 | [18] 0.066 | [19] 0.017 | [20] -0.032

CHD4 isoform 2 (UniProt Q14839)
UniProt Q14839, sequence (Q14839 whole entry, looked up): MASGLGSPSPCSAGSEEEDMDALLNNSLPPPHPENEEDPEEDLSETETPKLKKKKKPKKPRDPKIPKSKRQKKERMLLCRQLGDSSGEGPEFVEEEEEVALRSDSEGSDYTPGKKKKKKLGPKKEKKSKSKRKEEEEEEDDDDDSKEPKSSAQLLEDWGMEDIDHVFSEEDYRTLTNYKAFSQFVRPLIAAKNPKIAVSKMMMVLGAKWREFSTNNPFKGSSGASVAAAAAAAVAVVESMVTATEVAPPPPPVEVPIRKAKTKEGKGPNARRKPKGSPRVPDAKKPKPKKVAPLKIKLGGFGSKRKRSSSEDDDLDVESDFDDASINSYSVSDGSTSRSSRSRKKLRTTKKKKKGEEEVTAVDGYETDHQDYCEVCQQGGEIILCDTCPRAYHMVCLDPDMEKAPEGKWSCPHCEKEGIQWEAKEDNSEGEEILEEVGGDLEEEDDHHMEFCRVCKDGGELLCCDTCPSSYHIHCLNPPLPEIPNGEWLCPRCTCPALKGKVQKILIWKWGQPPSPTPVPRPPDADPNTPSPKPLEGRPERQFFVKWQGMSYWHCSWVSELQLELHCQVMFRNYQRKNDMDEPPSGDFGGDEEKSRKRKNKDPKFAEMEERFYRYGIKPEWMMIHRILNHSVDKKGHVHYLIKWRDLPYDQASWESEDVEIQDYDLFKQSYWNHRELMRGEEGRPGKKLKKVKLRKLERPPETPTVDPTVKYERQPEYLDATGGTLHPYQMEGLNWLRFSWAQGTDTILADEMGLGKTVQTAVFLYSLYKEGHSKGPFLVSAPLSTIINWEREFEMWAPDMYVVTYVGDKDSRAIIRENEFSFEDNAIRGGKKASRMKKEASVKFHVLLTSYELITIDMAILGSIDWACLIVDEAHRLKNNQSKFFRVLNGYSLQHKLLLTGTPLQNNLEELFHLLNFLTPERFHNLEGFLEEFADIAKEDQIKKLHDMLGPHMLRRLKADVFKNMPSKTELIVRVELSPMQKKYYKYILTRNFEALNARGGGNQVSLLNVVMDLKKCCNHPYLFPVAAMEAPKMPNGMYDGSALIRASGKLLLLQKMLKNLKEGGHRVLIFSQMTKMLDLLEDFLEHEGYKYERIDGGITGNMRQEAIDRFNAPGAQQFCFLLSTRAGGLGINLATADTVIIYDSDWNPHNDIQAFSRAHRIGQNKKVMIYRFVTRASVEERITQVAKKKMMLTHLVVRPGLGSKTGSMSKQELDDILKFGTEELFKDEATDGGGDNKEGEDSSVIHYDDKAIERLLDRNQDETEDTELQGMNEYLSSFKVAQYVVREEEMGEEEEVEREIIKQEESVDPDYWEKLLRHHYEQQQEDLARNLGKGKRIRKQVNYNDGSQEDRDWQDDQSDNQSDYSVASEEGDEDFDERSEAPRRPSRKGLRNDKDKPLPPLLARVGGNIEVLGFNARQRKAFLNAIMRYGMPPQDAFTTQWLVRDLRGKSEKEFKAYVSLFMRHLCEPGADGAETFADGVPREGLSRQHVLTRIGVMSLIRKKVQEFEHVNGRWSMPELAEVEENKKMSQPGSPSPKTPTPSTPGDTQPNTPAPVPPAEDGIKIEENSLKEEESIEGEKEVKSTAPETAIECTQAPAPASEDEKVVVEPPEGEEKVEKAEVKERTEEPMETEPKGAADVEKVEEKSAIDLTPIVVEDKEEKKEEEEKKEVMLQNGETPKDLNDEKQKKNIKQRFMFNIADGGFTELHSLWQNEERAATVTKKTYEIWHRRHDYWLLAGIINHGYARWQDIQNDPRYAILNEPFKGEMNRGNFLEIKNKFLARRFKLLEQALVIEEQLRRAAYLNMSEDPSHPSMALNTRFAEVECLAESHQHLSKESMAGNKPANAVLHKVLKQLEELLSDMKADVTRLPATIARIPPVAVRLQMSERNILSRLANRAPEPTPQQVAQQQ
inactive: [1] 0.003 | [2] -0.004 | [3] -0.007 | [4] -0.05 | [5] -0.038 | [6] 0.005 | [7] 0.011 | [8] 0.021 | [9] -0.05 | [10] 0.05 | [11] 0.006 | [12] 0.008 | [13] -0.011 | [14] -0.006 | [15] 0.015 | [16] -0.038 | [17] -0.008 | [18] 0.031 | [19] 0.01 | [20] 0.001

ATRIP (UniProt Q8WXE1)
UniProt Q8WXE1, sequence (Q8WXE1 whole entry, looked up): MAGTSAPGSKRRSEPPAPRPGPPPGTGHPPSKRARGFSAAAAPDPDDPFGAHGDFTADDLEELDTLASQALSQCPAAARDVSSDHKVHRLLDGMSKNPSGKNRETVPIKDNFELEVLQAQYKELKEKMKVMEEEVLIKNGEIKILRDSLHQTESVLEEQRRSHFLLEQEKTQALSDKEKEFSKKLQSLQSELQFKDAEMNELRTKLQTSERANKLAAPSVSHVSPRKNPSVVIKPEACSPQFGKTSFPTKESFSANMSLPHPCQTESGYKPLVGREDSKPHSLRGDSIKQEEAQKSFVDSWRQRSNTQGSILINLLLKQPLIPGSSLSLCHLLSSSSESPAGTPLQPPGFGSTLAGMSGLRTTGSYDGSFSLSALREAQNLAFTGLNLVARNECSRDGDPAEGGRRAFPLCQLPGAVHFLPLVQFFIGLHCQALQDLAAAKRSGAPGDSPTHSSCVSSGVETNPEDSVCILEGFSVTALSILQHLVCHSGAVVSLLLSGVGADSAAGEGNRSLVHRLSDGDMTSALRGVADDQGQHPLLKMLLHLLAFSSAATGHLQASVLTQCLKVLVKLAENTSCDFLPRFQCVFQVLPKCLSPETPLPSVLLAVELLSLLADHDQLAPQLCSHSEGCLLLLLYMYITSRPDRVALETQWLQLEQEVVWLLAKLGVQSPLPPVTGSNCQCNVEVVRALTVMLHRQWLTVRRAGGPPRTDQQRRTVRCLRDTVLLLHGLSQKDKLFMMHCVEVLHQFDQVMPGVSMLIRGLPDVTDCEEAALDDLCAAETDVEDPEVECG
inactive: [1] -0.046 | [2] 0.187 | [3] 0.012 | [4] -0.034 | [5] -0.016 | [6] -0.056 | [7] 0.097 | [8] 0.001 | [9] -0.035 | [10] 0.006 | [11] -0.014 | [12] -0.028 | [13] -0.059 | [14] 0.071 | [15] 0.045 | [16] -0.03 | [17] -0.049 | [18] -0.007 | [19] 0.01 | [20] 0.032

CDC123 (UniProt O75794)
UniProt O75794, sequence (O75794 whole entry, looked up): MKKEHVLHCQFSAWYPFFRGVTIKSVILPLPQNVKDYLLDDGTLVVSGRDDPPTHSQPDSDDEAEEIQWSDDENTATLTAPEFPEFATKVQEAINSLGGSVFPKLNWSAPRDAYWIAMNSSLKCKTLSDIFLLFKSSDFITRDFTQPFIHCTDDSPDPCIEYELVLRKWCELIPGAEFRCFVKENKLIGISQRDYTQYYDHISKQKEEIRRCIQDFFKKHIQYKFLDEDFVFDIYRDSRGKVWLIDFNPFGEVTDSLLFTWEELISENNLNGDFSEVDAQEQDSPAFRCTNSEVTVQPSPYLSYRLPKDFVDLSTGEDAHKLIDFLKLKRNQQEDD
active: [6] 0.335
inactive: [1] 0.016 | [2] -0.011 | [3] -0.012 | [4] 0.032 | [5] 0.02 | [7] -0.022 | [8] -0.032 | [9] -0.049 | [10] -0.048 | [11] 0.026 | [12] -0.011 | [13] -0.006 | [14] -0.104 | [15] 0.033 | [16] 0.008 | [17] -0.008 | [18] 0.022 | [19] -0.009 | [20] 0.017

CEP41 (UniProt Q9BYV8)
UniProt Q9BYV8, sequence (Q9BYV8 whole entry, looked up): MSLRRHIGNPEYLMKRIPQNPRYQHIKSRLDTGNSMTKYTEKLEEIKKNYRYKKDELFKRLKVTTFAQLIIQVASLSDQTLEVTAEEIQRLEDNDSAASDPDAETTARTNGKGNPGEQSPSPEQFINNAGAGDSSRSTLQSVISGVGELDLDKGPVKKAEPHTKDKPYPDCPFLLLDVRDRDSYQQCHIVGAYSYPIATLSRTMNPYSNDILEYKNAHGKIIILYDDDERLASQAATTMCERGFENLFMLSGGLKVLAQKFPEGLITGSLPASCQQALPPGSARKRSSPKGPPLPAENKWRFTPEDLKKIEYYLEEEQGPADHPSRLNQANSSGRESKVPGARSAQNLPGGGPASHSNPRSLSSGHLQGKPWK
inactive: [1] -0.017 | [2] 0.039 | [3] 0.062 | [4] 0.047 | [5] -0.013 | [6] 0.003 | [7] 0.086 | [8] 0.044 | [9] -0.067 | [10] 0.007 | [11] 0.001 | [12] 0.034 | [13] 0.043 | [14] -0.008 | [15] -0.077 | [16] -0.068 | [17] -0.027 | [18] -0.128 | [19] 0.066 | [20] 0.076
